Test results from ChEMBL document CHEMBL3988442, “University of Dundee, Small-Polar-MMV Screening Library” (2021).
The whole screen tested about 48,000 compounds, of which about 13,000 (27%) showed an effect of 50% or more. The list shows a part of the results.

These compounds were tested on Wolbachia pipientis (assay: Anti-Wolbachia Cell-Based Screen). Conditions: 5 µM.
Assay type: functional
Design: scale not given: in the data most compounds retested in dose-response had high values

Row | Compound | Percent Effect [%]
1 | CC(C)=CCC1(C(=O)O)CCCN(c2ccnc(N)n2)C1 (centres undefined) | 0.6776
2 | CCCS(=O)(=O)N1CCC2(CCC(=O)N(CCc3cccnc3)C2)CC1 | -2.035
3 | Cc1nnn2c1COCC(CNC(=O)c1ccc3[nH]ccc3c1)C2 (centres undefined) | 13.15
4 | Cc1cccc(C(=O)N2CCn3cnc(COCC4CC4)c3C2)c1 | -5.443
5 | O=C(NCC1CCOCC1)[C@@H]1C[C@@H]2CCN(Cc3ccco3)C[C@H]2O1.O=C(O)C(F)(F)F | -3.417
6 | CCOCC(=O)NCCn1ccc(-c2ccccn2)n1 | 107
7 | COc1ccc(C(N)=O)cc1NCc1noc(-c2ccsc2)n1 | 0.901
8 | Cc1occc1C(=O)N1CCc2ncnc(-c3cnn(C)c3)c2CC1 | 2.959
9 | Cc1cccc(NS(=O)(=O)c2cc(C(=O)O)oc2C)c1 | -4.62
10 | CN(C)CC(=O)N1C[C@@H](Oc2ccccn2)[C@H]2OCCC[C@H]21 | -36.21
11 | CN(C)C[C@H]1OC[C@@H]2CCN(S(=O)(=O)c3cccs3)C[C@@H]21.O=C(O)C(F)(F)F | -5.421
12 | CNC(=O)CCc1cc(C2CCCCN2C(C)C)nc(C)n1 (centres undefined) | 119
13 | CC(C)(C)c1cn2nc(N3CCC[C@@H]3CO)sc2n1 | -4.736
14 | COc1cc(F)ccc1NC(=O)NC(C)C(=O)NC(C)(C)C (centres undefined) | -5.015
15 | Cc1cc(N2CCC3(CCCN(CCO)C3=O)C2)nc(C)c1C#N (centres undefined) | 111
16 | NC(=O)C1CCN(CCc2ccc(NCc3ccoc3)cc2)CC1 | -9.363
17 | CC1CCN(C(=O)C2CCCN(C(=O)Nc3ccccn3)C2)CC1 (centres undefined) | -1.039
18 | CC(=O)N1CCN(CCNS(=O)(=O)c2cccc(F)c2)CC1 | 146.4
19 | CN(Cc1nnc2ccccn12)C(=O)NC1CCCCC1 | -15.02
20 | Cc1noc(C(C)C)c1C(=O)NCC(c1ccccc1)N(C)C (centres undefined) | 108.3
21 | CCc1noc(C(C)N(C)CC(=O)Nc2c(C)cccc2C)n1 (centres undefined) | -11.68
22 | Cn1ccc(C(=O)N2C[C@@H]3CCN(c4cccnc4)C[C@@H]3C2)n1.O=C(O)C(F)(F)F | -11
23 | O=C(O)C(F)(F)F.O=C(O)C(F)(F)F.O=C(O)C(F)(F)F.c1cncc(CN2CCC3(CC2)CC(c2cccnc2)CO3)c1 (centres undefined) | 108.2
24 | CC(C)=CCC/C(C)=C\CNCc1ccco1 | -4.355
25 | Cc1nc(C)n(CC2CCCCN2c2ncnc3ccsc23)n1 (centres undefined) | 109.8
26 | COc1ncccc1NC(=O)C1CCS(=O)(=O)C1 (centres undefined) | 1.624

Row | Compound | Percent Effect [%]
27 | COc1ccc(C2=CCN(C(=O)CN(C)Cc3ccoc3)CC2)cc1 | 39.3
28 | OC1CCN([C@@H]2CCN(c3nc(-c4ccccc4)no3)C[C@H]2O)CC1 | -5.249
29 | Cn1cccc1C(=O)N1CC[C@H]2[C@@H]1CCC(=O)N2c1ccccc1 | -9.424
30 | CSCc1nc(C(C)(C)NC(=O)OC(C)(C)C)no1 | 6.132
31 | CCN(CC)C(=O)CCCNC(=O)c1csc(NC2CC2)n1 | -10.76
32 | Cc1cc(C[C@@H]2COC[C@@H]2NC(=O)CN2CCCC2)on1 | -5.725
33 | CCN1CCN(C2CCN(Cc3c(C)noc3C)CC2)C1=O | -0.1089
34 | Cn1ncc2cnn(CC(O)COCc3ccccc3Cl)c2c1=O (centres undefined) | -6.755
35 | CCn1cncc1C1CC(=O)Nc2c1c(C)nn2-c1ccc(C)cc1 (centres undefined) | -3.451
36 | CCNC(=O)NC(=O)CNC(C)(C)c1ccc2c(c1)OCCO2 | 126.2
37 | Cc1ncsc1CCC(=O)N1CCn2cccc2C1c1cccnc1 (centres undefined) | 2.617
38 | NC[C@H]1CC[C@H](C(NC(=O)C2CC2)c2ccccn2)CC1 (some centres undefined) | 117.5
39 | Cc1c(C(=O)NS(=O)(=O)c2ccc(F)cc2)cnn1CC(C)C | 6.603
40 | COc1ccc(Cl)cc1-c1cc(NC(=O)CNC(=O)C2CC2)[nH]n1 | -9.759
41 | Cc1cc(C)c(C(=O)N2CCn3nc(C(=O)NCCN(C)C)cc3C2)[nH]1 | -6.569
42 | O=C1CC[C@H]2CN(Cc3cccc(F)c3)CC[C@H]2N1CCc1c[nH]cn1 | -2.492
43 | Cc1cc(C)n(CCC(=O)N2CCCCC2c2nccs2)n1 (centres undefined) | 97.13
44 | CN(C)c1nccc(C2CCN(c3ncccn3)CC2)n1 | 131.2
45 | CN1C[C@@H](C(=O)NC2CC2)[C@@]2(COc3ccc(F)cc3C2=O)C1 | 74.8
46 | Cc1ccc(NC(=O)CN(C)C(=O)c2ccc(-n3cccc3)nc2)nc1 | -2.8
47 | CCN(Cc1cccc(-c2ccncc2)c1)S(C)(=O)=O | 22.59
48 | COc1cc(OC)cc(-c2cccc3c2OC(CN)C3)c1 (centres undefined) | 2.272
49 | CCCN1CCN(C(=O)c2ccc(Cn3cc(Br)cn3)cc2)CC1 | -5.49
50 | Cc1ccc(-c2nc(CNC3CCc4ncnn4C3)co2)c(C)c1 (centres undefined) | -0.6319
51 | c1ccc(CNCC2Cn3nncc3CO2)nc1 (centres undefined) | -9.384
52 | CC(=O)N1CCC(c2nccnc2Oc2ccccc2)CC1 | -11.76

Row | Compound | Percent Effect [%]
53 | COCCN(C)[C@@H]1c2ccccc2C2(CCNCC2)[C@H]1O | 2.267
54 | COc1cccc(S(=O)(=O)Cc2cc(C)on2)c1 | -2.252
55 | Fc1ccccc1CN(CCCn1ccnc1)CC1CCOC1.O=C(O)CC(O)(CC(=O)O)C(=O)O (centres undefined) | 96.39
56 | CC(=O)N1CCOC(c2cncc(CCC(=O)N(C)C)n2)C1 (centres undefined) | 131.5
57 | CCc1n[nH]c(C2CN(C(=O)c3ccnc(C)n3)CCO2)n1 (centres undefined) | 98.73
58 | Cc1noc(C)c1CN1C[C@@H](C(=O)O)[C@H](c2ccccn2)C1 | -12.63
59 | O=C(NC1CC2(CCN(CCO)CC2)Oc2ccccc21)c1csnn1 (centres undefined) | -25.87
60 | Cc1ccc(-c2cnnc(NCC3(N4CCOCC4)CCCC3)n2)o1 | 10.34
61 | Cc1ccc(S(N)(=O)=O)cc1C(=O)N1C[C@@H](CN(C)C)[C@@H](CO)C1 | 4.643
62 | CN1CC(=O)N(c2ccccc2)CC12CCN(CC1CC1)C2.O=C(O)C(F)(F)F.O=C(O)C(F)(F)F (centres undefined) | -12.9
63 | Cc1cnn(C2CCCN(C(=O)c3cccc4c3OCO4)C2)c1 (centres undefined) | 104.2
64 | COc1cc(N2CCC3(CC2)CN(CCO)c2ccccc23)ncn1 | 112.4
65 | Cc1ccc(C)c(C(O)Cn2cc(Cl)c(=O)[nH]c2=O)c1 (centres undefined) | 3.012
66 | CC(C)[C@H]1CN(S(C)(=O)=O)C[C@@H]1NC(=O)c1ccnc(N)c1 | -108.5
67 | O=C(CCN1CCc2c(ncn2C2CC2)C1)NC1CCCC1 | 116.5
68 | COc1cccc(CN2CCC(Cc3cnc(CN(C)C)cn3)CC2)c1 | 111.9
69 | COc1cccnc1NC(=O)COc1ccc(F)cc1F | 10.02
70 | N[C@@H]1CC[C@@H](Nc2nccc(CCC(F)(F)F)n2)C1 | -1.257
71 | CN1CCC(CNC(=O)c2ccc3cccc(Cl)c3n2)C1 (centres undefined) | 16.58
72 | CC(C)c1n[nH]c(C2CN(CCc3cccs3)CCO2)n1 (centres undefined) | 96.38
73 | CCc1ccc(C(=O)N2C[C@@H]3COC[C@@H](C(=O)NC)[C@@H]3C2)cc1 | -16.14
74 | Cn1cc(CN2CC[C@H]3O[C@@H](COCc4cccnc4)CC[C@H]32)cn1.O=C(O)C(F)(F)F.O=C(O)C(F)(F)F | -19.84
75 | Cn1cc(C(=O)N[C@@H]2CN(Cc3cccnc3)[C@@H]3CCCO[C@@H]32)cn1.O=C(O)C(F)(F)F.O=C(O)C(F)(F)F | -2.49
76 | CCc1ocnc1C(=O)N1CCC2(CCCN(CC(C)(C)C)C2=O)C1 (centres undefined) | 100.3
77 | CC(=O)Nc1nc(C(=O)NCCOc2cccc(C)c2)cs1 | 7.237
78 | COc1ccc(C(C)NC(=O)Nc2nnc(C)s2)c(OC)c1 (centres undefined) | 5.487

Row | Compound | Percent Effect [%]
79 | COc1ccc(F)cc1S(=O)(=O)N1CCN(CCn2ccnc2)CC1 | 123.5
80 | O=C(CCc1ccccc1)N1CC(n2cncn2)C1 | 125.3
81 | CC(C)c1cc(NC(CO)CO)n2nccc2n1 | 17.2
82 | CS(=O)(=O)c1nnc(NC(=O)CCc2cccc(Cl)c2)[nH]1 | -4.467
83 | CN(Cc1cccc(O)c1)CC1CCCN(CCc2ccc(Cl)cc2)C1 (centres undefined) | 2.569
84 | COc1ccccc1N1CCN(c2nc(N)nc3[nH]cnc23)CC1 | 106.2
85 | O=S(=O)(CCNC1CCc2ncnn2C1)c1ccc(Cl)cc1 (centres undefined) | 86.02
86 | CN(Cc1ccc(Br)s1)Cn1nc(-c2ccccc2)oc1=O | 38.33
87 | CS(=O)(=O)N1CCCC12CCCN(C(=O)c1ccnnc1)C2 (centres undefined) | 0.7841
88 | CC(NCc1ccc(C(C)(C)C)cc1)c1ccc(S(C)(=O)=O)cc1 (centres undefined) | 2.046
89 | Cc1ccnn1CCC(=O)N1CCOC(CCc2ccccc2)C1 (centres undefined) | -2.997
90 | CCC(=O)N1CC[C@H]2C(=O)N(Cc3ccc(OC)cc3)CCO[C@H]2C1 | 5.242
91 | Cc1ocnc1C(=O)N[C@H]1CN(CC2CCC2)C[C@@H]1C(C)C | 16.35
92 | CC(C)CN1CCC2(CC1)CC(NS(C)(=O)=O)c1ccccc1O2.O=C(O)C(F)(F)F (centres undefined) | 99.03
93 | COCc1nc(CN2C(=O)OC[C@@H]2C(C)C)no1 | 7.812
94 | CNC(=O)CN1CCC(c2nn(C)c(=O)n2-c2ccccc2)CC1 | 1.276
95 | O=C1N(C2CCOCC2)CCCC12CCN(c1ncccc1Cl)C2 (centres undefined) | 119
96 | O=C1[C@@H]2CCN(CC3CCOCC3)C[C@@H]2OCCN1c1ccccc1 | -22.15
97 | CCc1nn(C)c(Cl)c1CN1CCCC2(CC1)CN(C)C(=O)O2 (centres undefined) | 89.96
98 | CC1CCc2nc(O)c(C(=O)NCc3cccc(F)c3)cc2C1 (centres undefined) | -1.382
99 | CC(C)N(C)Cc1cnc2n1CCN(C(=O)c1cccs1)C2 | 6.203
100 | Cc1cnn(CCNCC(O)COc2c(C)ccc(C)c2C)c1 (centres undefined) | -3.427
101 | CCC1=N[C@@]2(CC[C@@H]3CN(S(=O)(=O)CC)C[C@@H]32)C(=O)N1CC(C)C | -13.66
102 | Cc1occc1C(=O)NCc1ccc(N2CCCC(C(N)=O)C2)cc1 (centres undefined) | -5.63
103 | c1ccc(-c2nc3c(c(NCc4n[nH]c5c4CCC5)n2)CCNC3)cc1 | -30.21
104 | CCOCCCn1c(NC(=O)c2cnn(C)c2)nc2ccccc21 | -0.9199
